In PubChem BioAssay AID1159580 (chemical genetic matrix, 2015):
Values joined by “and” are separate entries in the source; they are usually repeats but may differ in a detail not shown here. Equal entries are not always repeated. Screen size: about 5,500 compounds; about 2,000 (36%) were called active. About 18% were inconclusive and are not listed. Cut-off read from the data, not from the text of the source: active = normalized growth mostly below about 0.91 (no sharp cut-off); inconclusive = no clear call, values can overlap the other calls; inactive = mostly above about 0.92. This is one part of the list.

Assay: chemical genetic growth profiling, strain panel (AID 1159580);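 note: tested at 20 µM; growth read once vehicle control cultures reached saturation at 30 °C; 1 = growth at the plate median or of vehicle wells; lower values mean less growth of the strain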
Details: S. cerevisiae deletion strains, growth OD

Measured: normalized growth

S=C=NCc1ccccc1
active: locus YAL013W, strain DEP1, stronger effect = lower value 0.0579 | locus YAL021C, strain ccr4, stronger effect = lower value 0.661 | locus YAL026C, strain drs2, stronger effect = lower value 0.0761 | locus YAL030W, strain snc1, stronger effect = lower value 0.0648 | locus YBL061C, strain skt5, stronger effect = lower value 0.079 | locus YBR009C, strain hhf1, stronger effect = lower value 0.0753 | locus YBR021W, strain FUR4, stronger effect = lower value 0.17 | locus YBR023C, strain chs3, stronger effect = lower value 0.0813 | locus YBR171W, strain sec66, stronger effect = lower value 0.117 | locus YBR229C, strain ROT2, stronger effect = lower value 0.0461 | locus YBR231C, strain swc5, stronger effect = lower value 0.0718 | locus YBR279W, strain paf1, stronger effect = lower value 0.0918 | locus YCL011C, strain gbp2, stronger effect = lower value 0.0749 | locus YCL016C, strain dcc1, stronger effect = lower value 0.0958 | locus YCL029C, strain bik1, stronger effect = lower value 0.0592 | locus YCL061C, strain MRC1, stronger effect = lower value 0.0833 | locus YCL069W, strain vba3, stronger effect = lower value 0.0787 | locus YCR088W, strain abp1, stronger effect = lower value 0.069 | locus YDL005C, strain med2, stronger effect = lower value 0.583 | locus YDL035C, strain GPR1, stronger effect = lower value 0.0548 | locus YDL040C, strain nat1, stronger effect = lower value 0.139 | locus YDL074C, strain BRE1, stronger effect = lower value 0.0981 | locus YDL101C, strain DUN1, stronger effect = lower value 0.0649 | locus YDL134C, strain PPH21, stronger effect = lower value 0.0517 | locus YDL185W, strain tfp1, stronger effect = lower value 0.0574 | locus YDL192W, strain arf1, stronger effect = lower value 0.0627 | locus YDR001C, strain nth1, stronger effect = lower value 0.07 | locus YDR069C, strain doa4, stronger effect = lower value 0.143 | locus YDR101C, strain arx1, stronger effect = lower value 0.0574 | locus YDR137W, strain rgp1, stronger effect = lower value 0.616 | locus YDR150W, strain NUM1, stronger effect = lower value 0.0586 | locus YDR159W, strain sac3, stronger effect = lower value 0.275 | locus YDR162C, strain NBP2, stronger effect = lower value 0.0541 | locus YDR195W, strain ref2 0.187 | locus YDR297W, strain sur2, stronger effect = lower value 0.068 | locus YDR318W, strain mcm21, stronger effect = lower value 0.0636 | locus YDR334W, strain swr1, stronger effect = lower value 0.0851 | locus YDR335W, strain msn5, stronger effect = lower value 0.0739 | locus YDR388W, stronger effect = lower value 0.061 | locus YDR392W, strain spt3, stronger effect = lower value 0.112 | locus YDR502C, strain sam2, stronger effect = lower value 0.0605 | locus YEL003W, strain gim4, stronger effect = lower value 0.0605 | locus YEL037C, strain rad23, stronger effect = lower value 0.178 | locus YEL061C, strain CIN8 (second series), stronger effect = lower value 0.0786 | locus YEL061C, strain CIN8, stronger effect = lower value 0.05 | locus YER015W, strain faa2, stronger effect = lower value 0.0762 | locus YER016W, strain bim1, stronger effect = lower value 0.081 | locus YER110C, stronger effect = lower value 0.0778 | locus YER111C, strain swi4, stronger effect = lower value 0.0829 | locus YER155C, strain BEM2 (second series), stronger effect = lower value 0.0957 | locus YER155C, strain BEM2, stronger effect = lower value 0.0627 | locus YER167W, strain BCK2, stronger effect = lower value 0.0526 | locus YFR010W, strain ubp6, stronger effect = lower value 0.136 | locus YGL078C, strain dbp3, stronger effect = lower value 0.0565 | locus YGL086W, strain mad1, stronger effect = lower value 0.0589 | locus YGL167C, strain pmr1, stronger effect = lower value 0.393 | locus YGL173C, strain kem1, stronger effect = lower value 0.214 | locus YGL227W, strain vid30, stronger effect = lower value 0.072 | locus YGL240W, strain doc1, stronger effect = lower value 0.203 | locus YGL248W, strain PDE1, stronger effect = lower value 0.0468 | locus YGL253W, strain hxk2, stronger effect = lower value 0.0793 | locus YGR078C, strain PAC10, stronger effect = lower value 0.0557 | locus YGR135W, strain pre9, stronger effect = lower value 0.066 | locus YGR229C, strain SMI1, stronger effect = lower value 0.0658 | locus YGR252W, strain gcn5, stronger effect = lower value 0.176 | locus YHR013C, strain ard1, stronger effect = lower value 0.175 | locus YHR027C, strain rpn1, stronger effect = lower value 0.103 | locus YHR030C, strain SLT2, stronger effect = lower value 0.0491 and 0.174 | locus YHR079C, strain IRE1 (second series), stronger effect = lower value 0.0547 | locus YHR079C, strain IRE1, stronger effect = lower value 0.181 | locus YHR094C, strain hxt1, stronger effect = lower value 0.0577 | locus YHR129C, strain ARP1, stronger effect = lower value 0.0553 | locus YHR142W, strain chs7, stronger effect = lower value 0.0817 | locus YHR200W, strain rpn10, stronger effect = lower value 0.0598 | locus YIL066C, strain RNR3, stronger effect = lower value 0.0519 | locus YIL073C, strain SPO22, stronger effect = lower value 0.132 | locus YIL125W, strain kgd1, stronger effect = lower value 0.0561 | locus YIR030C, strain dcg1, stronger effect = lower value 0.0588 | locus YJL092W, strain hpr5, stronger effect = lower value 0.08 | locus YJL095W, strain BCK1 (second series), stronger effect = lower value 0.0601 | locus YJL095W, strain BCK1, stronger effect = lower value 0.0573 and 0.268 | locus YJL115W, strain asf1, stronger effect = lower value 0.123 | locus YJL129C, strain trk1, stronger effect = lower value 0.257 | locus YJL134W, strain LCB3, stronger effect = lower value 0.0484 | locus YJL154C, strain vps35, stronger effect = lower value 0.165 | locus YJL164C, strain tpk1, stronger effect = lower value 0.0744 | locus YJL166W, strain qcr8, stronger effect = lower value 0.0848 | locus YJL168C, strain set2, stronger effect = lower value 0.0599 | locus YJL187C, strain SWE1 (second series), stronger effect = lower value 0.0487 | locus YJL187C, strain SWE1, stronger effect = lower value 0.0904 | locus YJR043C, strain POL32, stronger effect = lower value 0.0693 | locus YJR066W, strain TOR1, stronger effect = lower value 0.735
